Records with an inconclusive call do not appear. Calls of active or inactive are those of the source. Calls come from the whole dose curve; as a rule, active = well fitted curve in the direction sought with a large enough effect; inconclusive = small, poorly fitted or top-dose-only effect, or another doubt; inactive = no such curve, though single readings can be large; an effect the other way counts as inactive or inconclusive.
Legend:
[1] = qHTS of pediatric cancer cell lines to identify multiple opportunities for drug repurposing: Primary screen for TC32 cells (AID 1347089); note: nearly all actives have a fitted effect of over 60% in size
In short: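 TC32 cells, 500-1,000/well in growth medium, compound-treated 48 h at 37 °C; viability from CellTiter-Glo luminescence. Primary screen: MIPE 11-point (0.78 nM–46 µM final), NPC 8-point (0.59 nM–46 µM final); confirmatory at 11-point dilutions.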

[2] = qHTS of pediatric cancer cell lines to identify multiple opportunities for drug repurposing: Primary screen for DAOY cells (AID 1347090); note: series mostly up to about 46 µM; nearly all actives have a fitted effect of over 55% in size
In short: (§1)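 Eight- or eleven-point concentration series, 48 h treatment at 37 degrees C in growth media; readout CellTiter-Glo luminescence. Potency and efficacy were taken from the concentration-response curves.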

[3] = qHTS of pediatric cancer cell lines to identify multiple opportunities for drug repurposing: Primary screen for SJ-GBM2 cells (AID 1347091)
In short: as §1

[4] = qHTS of pediatric cancer cell lines to identify multiple opportunities for drug repurposing: Primary screen for A673 cells (AID 1347092); note: nearly all actives have a fitted effect of over 45% in size
In short: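 A673 cells (500-1,000 cells/well) were treated 48 hours at 37 degrees C with compounds at 11-point (0.78 nM to 46 µM) or 8-point (0.59 nM to 46 µM) dilutions. Viability read by CellTiter-Glo luminescence; concentration-response curves fitted.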

[5] = qHTS of pediatric cancer cell lines to identify multiple opportunities for drug repurposing: Primary screen for SK-N-MC cells (AID 1347093); note: series mostly up to about 46 µM
In short: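 Metabolically active cells were quantified by ATP-dependent luminescence (CellTiter-Glo, 15 min at room temperature) following 48 h treatment. Cells had been plated at 500-1,000 per well and settled for 5 h beforehand.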

[6] = qHTS of pediatric cancer cell lines to identify multiple opportunities for drug repurposing: Primary screen for BT-37 cells (AID 1347094); note: series mostly up to about 57 µM
In short: (§2)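 Plated cells (500-1,000 per well, growth media) were allowed to settle for 5 hours, treated with compound dilutions for 48 hours, then lysed with CellTiter-Glo for 15 min at room temperature before luminescence reading.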

[7] = qHTS of pediatric cancer cell lines to identify multiple opportunities for drug repurposing: Primary screen for NB-EBc1 cells (AID 1347095)
In short: as §2

[8] = qHTS of pediatric cancer cell lines to identify multiple opportunities for drug repurposing: Primary screen for U-2 OS cells (AID 1347096); note: nearly all actives have a fitted effect of over 50% in size
In short: (§3)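 Cells (500-1,000/well) in growth media were settled 5 h at 37 degrees C, then given compounds for 48 h. Viability was read as CellTiter-Glo luminescence. Primary runs used MIPE at 11 points (0.78 nM-46 µM) and NPC at 8 points (0.59 nM-46 µM); follow-ups used 11 points.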

[9] = qHTS of pediatric cancer cell lines to identify multiple opportunities for drug repurposing: Primary screen for Saos-2 cells (AID 1347097); note: nearly all actives have a fitted effect of over 40% in size
In short: as §2

[10] = qHTS of pediatric cancer cell lines to identify multiple opportunities for drug repurposing: Primary screen for NB1643 cells (AID 1347099); note: nearly all actives have a fitted effect of over 50% in size
In short: as §2

[11] = qHTS of pediatric cancer cell lines to identify multiple opportunities for drug repurposing: Primary screen for LAN-5 cells (AID 1347100)
In short: as §3

[12] = qHTS of pediatric cancer cell lines to identify multiple opportunities for drug repurposing: Primary screen for BT-12 cells (AID 1347101); note: nearly all actives have a fitted effect of over 25% in size
In short: (§4)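 Cells (500-1,000/well) rested 5 h, then received compounds for 48 h; metabolically active cells were measured by CellTiter-Glo luminescence. Final concentrations spanned up to 46 µM (MIPE, 11-point) or 0.59 nM-46 µM (NPC, 8-point) in primary screens, 11-point in follow-ups.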

[13] = qHTS of pediatric cancer cell lines to identify multiple opportunities for drug repurposing: Primary screen for Rh18 cells (AID 1347102); note: nearly all actives have a fitted effect of over 65% in size
In short: as §3

[14] = qHTS of pediatric cancer cell lines to identify multiple opportunities for drug repurposing: Primary screen for OHS-50 cells (AID 1347103); note: nearly all actives have a fitted effect of over 40% in size
In short: as §4

[15] = qHTS of pediatric cancer cell lines to identify multiple opportunities for drug repurposing: Primary screen for RD cells (AID 1347104); note: nearly all actives have a fitted effect of over 55% in size
In short: as §2

[16] = qHTS of pediatric cancer cell lines to identify multiple opportunities for drug repurposing: Primary screen for SK-N-SH cells (AID 1347098);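 note: DMSO served as neutral control and bortezomib at 2.3 µM as positive control; nearly all actives have a fitted effect of over 65% in size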
In short: as §4

Measured: Potency

Cc1c(F)c(N2CCNC(C)C2)cc2c1c(=O)c(C(=O)O)cn2C1CC1 (stereo unspecified)
inactive: [1] | [2] | [3] | [4] | [5] | [6] | [7] | [8] | [9] | [10] | [11] | [12] | [13] | [14] | [15]

COc1cc2c(cc1OC)[C@@H]1CC(=O)[C@@H](CC(C)C)CN1CC2
inactive: [1] | [2] | [3] | [4] | [5] | [6] | [7] | [9] | [10] | [11] | [12] | [15]

C=CCc1ccc(O)c(OC)c1
inactive: [1] | [2] | [3] | [4] | [5] | [6] | [7] | [8] | [9] | [16] | [10] | [11] | [12] | [13] | [15]

CC(C)(Oc1ccc(Cl)cc1)C(=O)O
inactive: [1] | [2] | [3] | [4] | [5] | [6] | [7] | [8] | [9] | [16] | [10] | [11] | [12] | [13] | [14] | [15]

CC[C@@H](CO)NCCN[C@@H](CC)CO
inactive: [1] | [2] | [3] | [4] | [5] | [6] | [7] | [8] | [9] | [16] | [10] | [11] | [12] | [15]

CCN(CC)CCNC(=O)COc1ccc(Cl)cc1
inactive: [1] | [2] | [3] | [4] | [5] | [6] | [7] | [8] | [9] | [16] | [10] | [11] | [12] | [14] | [15]

CCCCC(=O)O[C@]1(C(=O)CO)CC[C@H]2[C@@H]3CCC4=CC(=O)CC[C@]4(C)[C@H]3[C@@H](O)C[C@@]21C
inactive: [1] | [2] | [3] | [4] | [5] | [6] | [7] | [9] | [16] | [10] | [11] | [12] | [13] | [15]

C[C@]12C=CC(=O)C=C1CC[C@@H]1[C@@H]2[C@@H](O)C[C@@]2(C)[C@H]1CC[C@]2(O)C(=O)CO
inactive: [1] | [2] | [3] | [4] | [5] | [6] | [7] | [8] | [16] | [10] | [11] | [12] | [13] | [15]

CC1(C)O[C@@H]2C[C@H]3[C@@H]4C[C@H](F)C5=CC(=O)C=C[C@]5(C)[C@H]4[C@@H](O)C[C@]3(C)[C@]2(C(=O)CO)O1
inactive: [1] | [2] | [3] | [4] | [5] | [6] | [7] | [16] | [10] | [11] | [12] | [15]

Cc1ccnc(NS(=O)(=O)c2ccc(N)cc2)n1
inactive: [1] | [2] | [3] | [4] | [5] | [6] | [7] | [9] | [16] | [10] | [11] | [12] | [13] | [14] | [15]

C[C@H](O)C(=O)Nc1c(I)c(C(=O)NC(CO)CO)c(I)c(C(=O)NC(CO)CO)c1I
inactive: [1] | [2] | [3] | [4] | [5] | [6] | [7] | [9] | [16] | [10] | [11] | [12] | [15]

C/C=C/c1ccc(OC)cc1
inactive: [1] | [2] | [3] | [4] | [5] | [6] | [7] | [8] | [9] | [10] | [11] | [12] | [13] | [14] | [15]

COc1cc(/C=C/C(=O)O[C@H]2CC[C@]34C[C@]35CC[C@]3(C)[C@@H]([C@H](C)CCC=C(C)C)CC[C@@]3(C)[C@@H]5CC[C@H]4C2(C)C)ccc1O
inactive: [1] | [2] | [3] | [4] | [5] | [6] | [7] | [8] | [9] | [10] | [11] | [12] | [13] | [15]

CCCC(=O)Nc1ccc(OCC(O)CNC(C)C)c(C(C)=O)c1 (stereo unspecified)
inactive: [1] | [2] | [3] | [4] | [5] | [6] | [7] | [16] | [10] | [11] | [12] | [13] | [14] | [15]

CC1(C)O[C@@H]2C[C@H]3[C@@H]4CCC5=CC(=O)CC[C@]5(C)[C@@]4(F)[C@@H](O)C[C@]3(C)[C@]2(C(=O)CCl)O1
inactive: [1] | [2] | [3] | [4] | [5] | [6] | [7] | [8] | [9] | [16] | [10] | [11] | [15]

Cc1ccc(C(=O)C(C)CN2CCCCC2)cc1 (stereo unspecified)
inactive: [1] | [2] | [3] | [4] | [5] | [6] | [7] | [8] | [9] | [10] | [11] | [12] | [13] | [14] | [15]
